Laboratory results reported in ChEMBL document CHEMBL4513216, “Probing the Open Global Health Chemical Diversity Library for Multistage-Active Starting Points for Next-Generation Antimalarials” (ACS Infect Dis, 2020).
In all, about 65,000 compounds went through this assay and about 2,100 (3.2%) showed an effect of 50% or more. The median lay at about -52%. This is one part of a sample in which strong results are shown more often than they occur.

These compounds were tested on Plasmodium falciparum (assay: Screen against P. falciparum Asexual Blood Stage (ABS), at 5uM). Conditions: tested at 5 uM.
Type: functional, Dd2
CCn1c(C2CCNCC2)nn(Cc2ccc(C(=O)NC)o2)c1=O showed an INHIBITION of -72.6%. COc1ccc2c(c1)C(NCCc1c(C)noc1C)CCCO2 (configuration not stated) gave an INHIBITION of 32.9%. CCC(CNC(=O)c1ccc(Br)o1)N1CCc2ccccc2C1 (configuration not stated) was tested, and the INHIBITION was 16.3%. With c1ccc(Oc2ccc(OC34CCCN(CC3)C4)cc2)cc1 (configuration not stated) the INHIBITION was 40.7%. CCn1ncc2c1C(COCC1CC1)CN(c1ccc(C)nn1)C2 (configuration not stated) gave an INHIBITION of 40.1%. Compound Cc1nc(CN2C(=O)C[C@H]3[C@H]2CCN3CC2CCOC2)cs1 (some centres not stated) has an INHIBITION of -84.1%. CN(C)[C@@H]1CCN(S(=O)(=O)c2cn(C)cn2)[C@H]1Cc1cccnc1 was tested, and the INHIBITION was -57.5%. With CCN1CCC(CNC(=O)c2cc(Cl)c[nH]2)CC1 the INHIBITION was -108%. COc1cccc(CCC(=O)N2CCCC(c3nncn3C)C2)c1 (configuration not stated) was tested, and the INHIBITION was -9.28%. CC(=O)N1CCC2(CC1)CN(C(=O)c1cccnc1)c1ccc(F)cc12 was tested, and the INHIBITION was -31.7%. With CO[C@H]1CN(Cc2cc(Cn3cncn3)c(C)cc2C)CC[C@H]1N the INHIBITION was -28.2%. CN(Cc1ccccn1)C(CO)c1cccc(Br)c1 (configuration not stated) was tested, and the INHIBITION was -68.3%. Oc1cc(C2CCCCN2CC2CC2)nc(-c2ccncc2)n1 (configuration not stated) was tested, and the INHIBITION was -48.7%. Cc1ccc(-c2cc(CNc3ncnc4c3CCNCC4)no2)cc1 was tested, and the INHIBITION was 63.5%. CN(C)C(=O)C1CCC2(CCN(Cc3ccc4ccccc4n3)CC2)O1 (configuration not stated) showed an INHIBITION of -19%. CCn1nc2c(cc1=O)CN(Cc1nc(CCOC)no1)CC2 was tested, and the INHIBITION was -151%. Work on COCCc1noc(CN2CCc3nn(C(C)C)c(=O)cc3C2)n1 yielded an INHIBITION of -60.6%. Oc1cc(CCC2CCCCN2)cc(-c2ccncc2)c1 (configuration not stated) was tested, and the INHIBITION was 67.5%. In the case of OC1(Cn2ccc3ncccc32)CCN(Cc2cccs2)CC1, the INHIBITION is reported as 4.9%. Compound CCN(CCO)Cc1ccc(Br)c2cccnc12 has an INHIBITION of 54.2%. Compound CCc1ccc2nc(C)cc(C(=O)NC[C@@H]3CCNC[C@H]3O)c2c1 has an INHIBITION of -49.3%. CC1(C)[C@@H]2CC=C(CN3CCCn4nc(C(=O)O)cc4C3)[C@H]1C2 showed an INHIBITION of -37.3%. CC(C)NC(=O)C1CN(C(=O)N(C)C)CC12CCOCC2 (configuration not stated) was tested, and the INHIBITION was -145%. CSCc1noc(CNC(=O)C2CCN(C3CCCCC3)CC2)n1 showed an INHIBITION of -24.2%. Cc1cc(N2CCCC2)nc(CNS(=O)(=O)Cc2ccccc2)n1 showed an INHIBITION of -63.1%. With CC(C)(C(=O)NCC1CCN(Cc2ncc[nH]2)C1)c1ccccc1 (configuration not stated) the INHIBITION was -15.4%. Compound CC(C)OCCN1CCC(Nc2ncccn2)CC1 has an INHIBITION of -102%. COCCN1CC[C@@H](O)[C@@H]1Cc1ccccc1 was tested, and the INHIBITION was -32.4%. Cc1cc2c(cc1Cl)C=CC1(CCN(C(=O)N3CCOCC3)CC1)O2 was tested, and the INHIBITION was -24%. Compound COCCN1CCOCC12CCN(C(=O)c1c[nH]c3ccccc13)CC2 has an INHIBITION of -122%. Work on CN(C)Cc1noc2c1CN(Cc1ccc[nH]1)CC2 yielded an INHIBITION of -77.5%. Compound Cc1cc(C(=O)N2CCCC(N3CCCCCC3)C2)nn1C(C)(C)C (configuration not stated) has an INHIBITION of 55.5%. Compound CNS(=O)(=O)c1cccc(C(C)NCc2ccsc2)c1 (configuration not stated) has an INHIBITION of 67.2%. CCn1cc(NC(=O)CN2CCC(Oc3ccc(F)cc3)CC2)c(C)n1 gave an INHIBITION of -33.8%. In the case of Fc1cccc(NCc2ncc[nH]2)c1, the INHIBITION is reported as -155%. Cc1cccc(CN2CCOCC3(CCN(C4CCOCC4)C3)C2)n1 (configuration not stated) was tested, and the INHIBITION was 42.5%. O=C(C(CNCc1cccs1)c1ccccc1)N1CCOCC1 (configuration not stated) gave an INHIBITION of 7.93%. OC1(CN2CCCC2)CCCN(Cc2c[nH]c(CC3CCCC3)n2)C1 (configuration not stated) gave an INHIBITION of 37.2%. CCNC(=O)C1CCN(c2cc(-c3ccccc3)nc3ccnn23)C1 (configuration not stated) showed an INHIBITION of -26.4%. Compound Cn1cnc2c1CCN(Cc1csc(-c3ccccc3F)n1)C2 has an INHIBITION of -58%. For O=C(NCCc1cccs1)[C@]12COC[C@H]1CN(Cc1ccncc1)C2, the INHIBITION was -31%. Cc1ccc2nc(C3CCCN3Cc3csc(C)n3)[nH]c2c1 (configuration not stated) was tested, and the INHIBITION was 65.7%. CC(NC(=O)NCCCn1cncn1)c1ccc(C(F)(F)F)cc1 (configuration not stated) showed an INHIBITION of 57.2%. CN1CCc2nc(C3CCCN(C(=O)CC(C)(C)C)C3)ncc2C1 (configuration not stated) showed an INHIBITION of -102%. For O=C(CCNC(=O)c1cccc(OC(F)F)c1)Nc1cccnc1, the INHIBITION was -128%. COc1cccc(CN(C)C(=O)c2ccc(NC(C)=O)s2)c1OC showed an INHIBITION of -83.5%. With CN1CCCC1CNC(=O)CCOc1ccc(Cl)cc1 (configuration not stated) the INHIBITION was 67.9%. In the case of Cn1nccc1-c1nc2c(cc1C(=O)O)CCN(C(=O)C1CC1)CC2, the INHIBITION is reported as -73.9%. CC1=NN(CC(=O)N2CC[C@@H]3[C@@H](CCC(=O)N3CC(C)C)C2)CC1 was tested, and the INHIBITION was -127%. Clc1ccc(C2(NCc3noc(C4CC4)n3)CCCC2)cc1 showed an INHIBITION of 68.5%. In the case of c1cncc(-c2noc(CNCC3CCCN3c3cccnn3)n2)c1 (configuration not stated), the INHIBITION is reported as -92.3%. c1ccc(-c2noc(CCNC3CCOC4(CCOCC4)C3)n2)nc1 (configuration not stated) gave an INHIBITION of -80.1%.
